Assay results reported in PubChem BioAssay AID1159580 (chemical genetic matrix, 2015).
Values joined by “and” are separate entries in the source; they are usually repeats but may differ in a detail not shown here. Equal entries are not always repeated. Out of some 5,500 compounds screened, about 2,000 (36%) were called active. Roughly 18% stayed inconclusive and do not appear here. Cut-off read from the data, not from the text of the source: active = normalized growth mostly below about 0.91 (no sharp cut-off); inconclusive = no clear call, values can overlap the other calls; inactive = mostly above about 0.92. This is one part of the list.

Test: chemical genetic growth profiling, strain panel (AID 1159580);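 note: tested at 20 µM; growth read once vehicle control cultures reached saturation at 30 °C; 1 = growth at the plate median or of vehicle wells; lower values mean less growth of the strain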
Details: growth OD

Measured: normalized growth

NC/C=C/C(=O)O
inactive: S. cerevisiae deletion strains, locus YJR043C, strain POL32, stronger effect = lower value 1.04 | S. cerevisiae deletion strains, locus YJR075W, strain HOC1, stronger effect = lower value 1.01 | S. cerevisiae deletion strains, locus YKL009W, strain mrt4, stronger effect = lower value 1.03 | S. cerevisiae deletion strains, locus YKL068W, stronger effect = lower value 1.01 | S. cerevisiae deletion strains, locus YKL085W, strain MDH1 (second series), stronger effect = lower value 1.01 | S. cerevisiae deletion strains, locus YKL085W, strain MDH1, stronger effect = lower value 1.01 | S. cerevisiae deletion strains, locus YKL160W, strain elf1, stronger effect = lower value 0.981 | S. cerevisiae deletion strains, locus YKL190W, strain CNB1, stronger effect = lower value 1.02 | S. cerevisiae deletion strains, locus YKR001C, strain vps1, stronger effect = lower value 1.02 | S. cerevisiae deletion strains, locus YKR026C, strain gcn3, stronger effect = lower value 0.987 | S. cerevisiae deletion strains, locus YKR091W, strain srl3, stronger effect = lower value 1.01 | S. cerevisiae deletion strains, locus YLL001W, strain dnm1, stronger effect = lower value 1 | S. cerevisiae deletion strains, locus YLL026W, stronger effect = lower value 1 | S. cerevisiae deletion strains, locus YLL041C, strain sdh2, stronger effect = lower value 1.01 | S. cerevisiae deletion strains, locus YLR027C, strain aat2, stronger effect = lower value 1.01 | S. cerevisiae deletion strains, locus YLR039C, strain RIC1, stronger effect = lower value 1.07 | S. cerevisiae deletion strains, locus YLR058C, strain SHM2, stronger effect = lower value 1.02 | S. cerevisiae deletion strains, locus YLR102C, strain apc9, stronger effect = lower value 1.01 | S. cerevisiae deletion strains, locus YLR221C, strain rsa3, stronger effect = lower value 0.999 | S. cerevisiae deletion strains, locus YLR258W, strain gsy2, stronger effect = lower value 1.02 | S. cerevisiae deletion strains, locus YLR262C, strain YPT6 (second series), stronger effect = lower value 1.01 | S. cerevisiae deletion strains, locus YLR262C, strain YPT6, stronger effect = lower value 1.03 | S. cerevisiae deletion strains, locus YLR268W, strain sec22, stronger effect = lower value 0.98 | S. cerevisiae deletion strains, locus YLR320W, strain mms22, stronger effect = lower value 1.01 | S. cerevisiae deletion strains, locus YLR330W, strain CHS5, stronger effect = lower value 1.01 | S. cerevisiae deletion strains, locus YLR342W, strain FKS1 (second series), stronger effect = lower value 1.11 | S. cerevisiae deletion strains, locus YLR342W, strain FKS1, stronger effect = lower value 1.01 | S. cerevisiae deletion strains, locus YLR357W, strain rsc2, stronger effect = lower value 1.1 | S. cerevisiae deletion strains, locus YLR370C, strain arc18, stronger effect = lower value 1.01 | S. cerevisiae deletion strains, locus YLR371W, strain rom2, stronger effect = lower value 1.02 | S. cerevisiae deletion strains, locus YLR384C, strain iki3, stronger effect = lower value 1.02 | S. cerevisiae deletion strains, locus YLR418C, strain cdc73, stronger effect = lower value 0.943 | S. cerevisiae deletion strains, locus YML016C, strain PPZ1, stronger effect = lower value 1.01 | S. cerevisiae deletion strains, locus YML032C, strain rad52, stronger effect = lower value 1.05 | S. cerevisiae deletion strains, locus YML120C, strain ndi1, stronger effect = lower value 1.01 | S. cerevisiae deletion strains, locus YML124C, strain tub3, stronger effect = lower value 1.01 | S. cerevisiae deletion strains, locus YMR058W, strain fet3, stronger effect = lower value 1.01 | S. cerevisiae deletion strains, locus YMR078C, strain ctf18, stronger effect = lower value 1.02 | S. cerevisiae deletion strains, locus YMR125W, strain sto1, stronger effect = lower value 1.04 | S. cerevisiae deletion strains, locus YMR129W, stronger effect = lower value 0.973 | S. cerevisiae deletion strains, locus YMR205C, strain PFK2, stronger effect = lower value 1.02 | S. cerevisiae deletion strains, locus YMR223W, strain ubp8, stronger effect = lower value 1.04 | S. cerevisiae deletion strains, locus YMR231W, strain pep5, stronger effect = lower value 1.01 | S. cerevisiae deletion strains, locus YMR263W, strain SAP30, stronger effect = lower value 1.01 | S. cerevisiae deletion strains, locus YMR307W, strain GAS1, stronger effect = lower value 1.02 and 0.997 | S. cerevisiae deletion strains, locus YNL067W, strain RPL9B, stronger effect = lower value 1.01 | S. cerevisiae deletion strains, locus YNL071W, strain lat1, stronger effect = lower value 1.01 | S. cerevisiae deletion strains, locus YNL128W, strain TEP1, stronger effect = lower value 0.988 | S. cerevisiae deletion strains, locus YNL153C, strain GIM3, stronger effect = lower value 1.01 and 1.03 | S. cerevisiae deletion strains, locus YNL175C, strain NOP13, stronger effect = lower value 1 | S. cerevisiae deletion strains, locus YNL197C, strain WHI3, stronger effect = lower value 0.996 | S. cerevisiae deletion strains, locus YNL209W, strain ssb2, stronger effect = lower value 1 | S. cerevisiae deletion strains, locus YNL224C, strain SQS1, stronger effect = lower value 1 | S. cerevisiae deletion strains, locus YNL233W, strain BNI4, stronger effect = lower value 1.02 | S. cerevisiae deletion strains, locus YNL248C, strain rpa49, stronger effect = lower value 1.01 | S. cerevisiae deletion strains, locus YNL250W, strain rad50, stronger effect = lower value 1 | S. cerevisiae deletion strains, locus YNL271C, strain bni1, stronger effect = lower value 1.02 | S. cerevisiae deletion strains, locus YNL298W, strain CLA4, stronger effect = lower value 1.01 | S. cerevisiae deletion strains, locus YNL307C, strain MCK1, stronger effect = lower value 1.05 | S. cerevisiae deletion strains, locus YNL322C, strain KRE1 (second series), stronger effect = lower value 1 | S. cerevisiae deletion strains, locus YNL322C, strain KRE1, stronger effect = lower value 1.01 and 1.02 | S. cerevisiae deletion strains, locus YNR049C, strain mso1, stronger effect = lower value 1.01 | S. cerevisiae deletion strains, locus YNR052C, strain pop2, stronger effect = lower value 1.01 | S. cerevisiae deletion strains, locus YOL006C, strain TOP1, stronger effect = lower value 1.04 | S. cerevisiae deletion strains, locus YOL012C, strain htz1 0.927 | S. cerevisiae deletion strains, locus YOL147C, strain pex11, stronger effect = lower value 1.01 | S. cerevisiae deletion strains, locus YOR001W, strain rrp6, stronger effect = lower value 0.99 | S. cerevisiae deletion strains, locus YOR061W, strain CKA2, stronger effect = lower value 1.01 | S. cerevisiae deletion strains, locus YOR069W, strain VPS5, stronger effect = lower value 1.02 | S. cerevisiae deletion strains, locus YOR070C, strain gyp1, stronger effect = lower value 1 | S. cerevisiae deletion strains, locus YOR080W, strain dia2, stronger effect = lower value 1 | S. cerevisiae deletion strains, locus YOR083W, strain WHI5 (second series), stronger effect = lower value 1.02 | S. cerevisiae deletion strains, locus YOR083W, strain WHI5, stronger effect = lower value 0.971 | S. cerevisiae deletion strains, locus YOR106W, strain vam3, stronger effect = lower value 0.991 | S. cerevisiae deletion strains, locus YOR136W, strain idh2, stronger effect = lower value 1.01 | S. cerevisiae deletion strains, locus YOR144C, strain elg1, stronger effect = lower value 1 | S. cerevisiae deletion strains, locus YOR184W, strain ser1, stronger effect = lower value 1.06 | S. cerevisiae deletion strains, locus YOR265W, strain rbl2, stronger effect = lower value 1.01 | S. cerevisiae deletion strains, locus YOR270C, strain vph1, stronger effect = lower value 1.01 | S. cerevisiae deletion strains, locus YOR290C, strain snf2, stronger effect = lower value 0.993 | S. cerevisiae deletion strains, locus YOR316C, strain cot1, stronger effect = lower value 1.02 | S. cerevisiae deletion strains, locus YPL051W, strain arl3, stronger effect = lower value 0.989 | S. cerevisiae deletion strains, locus YPL055C, strain LGE1, stronger effect = lower value 0.952 and 1.01 | S. cerevisiae deletion strains, locus YPL078C, strain atp4, stronger effect = lower value 0.983 | S. cerevisiae deletion strains, locus YPL106C, strain sse1, stronger effect = lower value 1.02 | S. cerevisiae deletion strains, locus YPL240C, strain hsp82, stronger effect = lower value 0.991 | S. cerevisiae deletion strains, locus YPL241C, strain CIN2, stronger effect = lower value 1.02 and 1 | S. cerevisiae deletion strains, locus YPR119W, strain clb2, stronger effect = lower value 1 | S. cerevisiae deletion strains, locus YPR141C, strain kar3, stronger effect = lower value 1.01 | S. cerevisiae deletion strains, locus YPR163C, strain tif3, stronger effect = lower value 1.01 | S. cerevisiae deletion strains, locus YPR167C, strain met16, stronger effect = lower value 1.01 | S. cerevisiae deletion strains, strain wtn01, stronger effect = lower value 0.982 | S. cerevisiae strains, strain wild type, stronger effect = lower value 1.03
